This is an account of results in the supplement of paper PMC10338343.

± gives the standard deviation.

The test system of the first assay is MILI (PIWIL2) piRISC loaded with L1MC piRNA (26 nt). The experiment in a line: pre-steady-state target cleavage rate (min^-1); guide: L1MC piRNA 5'p-UAACUAAAUACUAUGCAAGCUGUAGG; higher = faster piRNA-guided slicing of the target. As to conditions: auxiliary factor: none (no GTSF1). Put shortly: (§1)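 A transcribed, DNA-blocked target RNA library […] was incubated at 33 °C for 0–8 or 0–960 min with 1 nM active affinity-purified piRISC carrying one synthetic guide, in HEPES–potassium acetate buffer with or without 500 nM GTSF1 partner protein. Uncleaved targets were then sequenced and normalised to depth and to weakly complementary targets. Data from three trials were pooled, with k3 capped at 0.0001 min^-1, and a burst-and-steady-state fit yielded the pre-steady-state cleavage rate.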
On to UCCUGCUAGAGCUUGCAUAGUAUUUAGUUA, for which the “pre-steady-state target cleavage rate” value came out at 0.00605 ± 0.0021. On the same count and under the same terms, for UCCUCCUACAGGUAGCAUAGUAUUUAGUUA the value was 0.00904 ± 0.0021; for UCCUGGUACAGCUUGCAUAGUAUUUGAGUUA, 0.00534 ± 0.0027.

As for UCCUGGAUCAGCUUGCUUAGUAAUUAGUUA, the “pre-steady-state target cleavage rate” value was determined as 0.00689 ± 0.0022.

On to UCCUGGUACUGCUUGCUUAGUAUUUAGUUA, for which the “pre-steady-state target cleavage rate” value was determined as 0.0115 ± 0.0025. Still for that read-out and setting: with UCCUGGAACUAGCUUGCAUAGUAUUUAGUUA the figure was 0.00841 ± 0.0027.

Turning to UCCUGGAUCAAGCUUGCAUAGUAUUUAGUUA, the “pre-steady-state target cleavage rate” value was 0.0103 ± 0.0028. The same measure, in the same setting: with UCCUGCUACAGCCUGCAUAGUAUUUAGUUA the figure was 0.00704 ± 0.0031; with UCCUGGAUCGAGCUUGCAUAGUAUUUAGUUA, 0.0122 ± 0.0026; with UCCUCCUACAGCUAGCAUUGUAUUUAGUUA, 0.00496 ± 0.0019. Same read-out and setting: for UCCUGCUACAGCGUGCAUAGUAUUUAGUUA the value was 0.00602 ± 0.0024.

As for UCCUCCUACAGCAUGCAUAGUAUUUAGUAA, the “pre-steady-state target cleavage rate” value was found to be 0.00366 ± 0.0021. Same read-out and setting: for UCCUCCUACACCUUGCAUAGUAUUUAGUUA the value was 0.0085 ± 0.0022; for UCCUGGAUGUCGAUUGCAUAGUAUUUAGUUA, 0.00748 ± 0.0024; for UCCUGCUACAGCUUGCAUAGUAUUUAUGUUA, 0.00699 ± 0.0022. On the same count and under the same terms, with UCCUCCUACAGCUUGCAUAGUAUUUAAGUUA the figure was 0.00686 ± 0.0024.

The test system of a further assay is EfPiwi piRISC loaded with L1MC piRNA (26 nt). Briefly: pre-steady-state target cleavage rate (min^-1); auxiliary factor: 500 nM Ephydatia muelleri Gtsf1; guide: L1MC piRNA 5'p-UAACUAAAUACUAUGCAAGCUGUAGG; MIWI and MILI are mouse PIWI proteins and EfPiwi is from a freshwater sponge; tags in brackets are library labels; higher = faster piRNA-guided slicing of the target.
Conditions: not given
Put shortly: as §1
On to UCCUGGAACAGCUUGCAUAGUAUUUUAGUUA, for which the “pre-steady-state target cleavage rate” value was found to be 0.0192 ± 0.0054. On the same count and under the same terms, for UCCUCCUACAGCUUGCAUAGUAUUUACUUA the value was 0.0042 ± 0.0034; for UCCUGGAAGAGCUUGCAUUGUAUUUAGUUA, 0.0104 ± 0.0029. Regarding UCCUGCUACAGGUUGCAUAGUAUUAAGUUA, the “pre-steady-state target cleavage rate” value came out at 0.00526 ± 0.0024. Still for that read-out and setting: with UCCUGGAUCAGGUUGCUUAGUAUUUAGUUA the figure was 0.00555 ± 0.0024; with UCCUCCUACAGCUUGCAUAGUAUUUAGUCA, 0.00693 ± 0.003; with UCCUGGAUGUGCUUGCAUAGUAUGUUAGUUA, 0.00406 ± 0.0038. Same read-out and setting: with UCCUGGUACACCUAGCAUAGUAUUUAGUUA the figure was 0.00319 ± 0.0029; with UCCUGGAACAGCUUGCAUAGUACUUAGUUA, 0.0218 ± 0.0069; with UCCUGGUACAGGUAGCAUAGUAUUUAGUUA, 0.00853 ± 0.0036. On the same count and under the same terms, for UCCUCCUACAGGAUGCAUAGUAUUUAGUAA the value was 0.0119 ± 0.0048; for UCCUGGAACAGCAUGCAUUGUAUUUAGUUA, 0.00504 ± 0.002; for UCCUGGUACUGCUUGCAUUGUAUUUAGUUA, 0.00516 ± 0.0027.

Regarding UCCUGCACAGCUUGCAUAGUAUUUAGUUA, the “pre-steady-state target cleavage rate” value came to 0.0745 ± 0.016. The same measure, in the same setting: for UCCUGCUUACAGCUUGCAUAGUAUUUAGUUA the value was 0.0638 ± 0.015; for UCCUGCUUGAGCUUGCAUAGUAUUUAGUAA, 0.00772 ± 0.0023. As for UCCUCCUUCAGCUUGCAUAGUAUAUAGUUA, the “pre-steady-state target cleavage rate” value was 0.0124 ± 0.0058. UCCUGGAUCAGCUUGCAUAGUAUUCAGUUA: the “pre-steady-state target cleavage rate” value was 0.00509 ± 0.0019. Same read-out and setting: with UCCUGGAUCAGCUUGCAUCGUAUUUAGUUA the figure was 0.00918 ± 0.0028; with UCCUCCUACAGGUUGCAUAGUAUAUAGUUA, 0.0129 ± 0.0046. Still for that read-out and setting: with UCCUGGUACAGCUUGCAUAGUAUUAUGUUA the figure was 0.00349 ± 0.0025; with UCCUGCUAGAGCUUGCAUAGUAUUAAGUUA, 0.00624 ± 0.0022; with UCCUCCUUCAGCUUGGAUAGUAUUUAGUUA, 0.0562 ± 0.013. The same measure, in the same setting: for UCCUGGUACAAGCUUGCAUAGUAUUUAGUUA the value was 0.0481 ± 0.014. Take UCCUGCUAGAGCUUGCAUAGUAUUUAGUUA: the “pre-steady-state target cleavage rate” value was found to be 0.00838 ± 0.0023.

For the sequence UCCUCCUACAGGUAGCAUAGUAUUUAGUUA, the “pre-steady-state target cleavage rate” value is 0.0265 ± 0.006. With UCCUGGUACAGCUUGCAUAGUAUUUGAGUUA, the “pre-steady-state target cleavage rate” value is 0.00306 ± 0.0023.

In the case of UCCUGGAUCAGCUUGCUUAGUAAUUAGUUA, the “pre-steady-state target cleavage rate” value was 0.0988 ± 0.033.

Take UCCUGGUACUGCUUGCUUAGUAUUUAGUUA: the “pre-steady-state target cleavage rate” value amounted to 0.00909 ± 0.0033.

With UCCUGGAACUAGCUUGCAUAGUAUUUAGUUA, the “pre-steady-state target cleavage rate” value came out at 0.0126 ± 0.0045. As for UCCUGGAUCAAGCUUGCAUAGUAUUUAGUUA, the “pre-steady-state target cleavage rate” value amounted to 0.0542 ± 0.012.

UCCUGCUACAGCCUGCAUAGUAUUUAGUUA: the “pre-steady-state target cleavage rate” value was found to be 0.01 ± 0.0029. As for UCCUGGAUCGAGCUUGCAUAGUAUUUAGUUA, the “pre-steady-state target cleavage rate” value was 0.0315 ± 0.0069. For the sequence UCCUCCUACAGCUAGCAUUGUAUUUAGUUA, the “pre-steady-state target cleavage rate” value turned out to be 0.0127 ± 0.0042. As for UCCUGCUACAGCGUGCAUAGUAUUUAGUUA, the “pre-steady-state target cleavage rate” value is 0.0101 ± 0.0026.

For the sequence UCCUCCUACAGCAUGCAUAGUAUUUAGUAA, the “pre-steady-state target cleavage rate” value came out at 0.00521 ± 0.0023. Still for that read-out and setting: for UCCUCCUACACCUUGCAUAGUAUUUAGUUA the value was 0.0762 ± 0.025; for UCCUGGAUGUCGAUUGCAUAGUAUUUAGUUA, 0.00712 ± 0.0027; for UCCUGCUACAGCUUGCAUAGUAUUUAUGUUA, 0.00419 ± 0.0019.

As to UCCUCCUACAGCUUGCAUAGUAUUUAAGUUA, the “pre-steady-state target cleavage rate” value stood at 0.00943 ± 0.0038.
